The source of these data is PubChem BioAssay.

Test [1] can be described thus: viability loss in pontine glioma line – cell-based, SU-DIPG-XIII, MIPE5.0, CellTiter-Glo, qHTS, dose response (AID 1347064; cut-off not given, nearly all actives have AC50 up to about 23 µM). To be noted: CellTiter-Glo ATP luminescence.
Test [2] can be described thus: growth inhibition of DIPG cells – cell-based, MIPE4.0 library, CellTiter-Glo luminescence, qHTS (AID 1347066; cut-off not given, nearly all actives have AC50 up to about 30 µM;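 also: cells exposed to compound for 48 hours before readout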). To be noted: SU-DIPG-VI viability, CellTiter-Glo ATP luminescence.
Test [3] in a line: JHH-DIPG-1 glioma cell viability, MIPE5.0 library, CellTiter-Glo luminescence, qHTS (AID 1347067; cut-off not given, nearly all actives have AC50 up to about 26 µM;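 also: cells exposed to compound for 48 hours before readout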). To be noted: JHH-DIPG-1 glioma viability, CellTiter-Glo ATP luminescence.
Test [4] in a line: growth inhibition of DIPG cells – cell-based, MIPE5.0 library, qHTS (AID 1347068; cut-off not given, nearly all actives have IC50 up to about 30 µM). The settings on record: SU-DIPG-XXV viability.
The nature of test [5]: viability loss with induced miR-34 in A549 – imaging, A549 dox-inducible miR-34, nuclei and caspase counts, primary screen (AID 1347080;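 active = compounds whose cell count with miR-34 switched on is under 0.7 times the count with it off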). The settings on record: A549 miR-34 inducible, Hoechst nuclei count, 48 h.
A short description of test [6]: MELAS cybrid and Rieske KO viability enhancers – cell-based, MELAS cybrids, Rieske KO mouse fibroblasts, CellTiter-Glo, primary screen (AID 1508586;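 active = mean z-score across replicates of 1.96 or higher in either the MELAS or the Rieske mutant cell line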;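 also: z relative to plate mean and SD of compound and empty wells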). The settings on record: low glucose.
Test [7] can be described thus: drug combination growth inhibition, ovarian cancer – cell-based, oncology-focused library, rucaparib conditional, profiling panel (AID 1508598). The settings on record: patient-derived ovarian cancer cells, CellTiter-Glo viability, 144 h, stronger effect = lower value.
The nature of test [8]: viability loss in pontine glioma line – cell-based, SU-DIPG-XXV, MIPE5.0, CellTiter-Glo, qHTS, dose response (AID 1347065; cut-off not given, nearly all actives have AC50 up to about 26 µM;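 also: cells exposed to compound for 48 hours before ATP readout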). The settings on record: CellTiter-Glo ATP luminescence.
Where [9] appears, read: stronger effect = lower value, cell number ratio, induced over uninduced.
The mark [10] stands for this setting: measured here: relative caspase fold change +Dox/-Dox.
Where [11] appears, read: measured here: total cells with miR-34 induction, stronger effect = lower value.
[12] abbreviates: measured here: total cells without miR-34 induction.
Setting [13] is: MELAS cybrid survival, CellTiter-Glo 48 h, stronger effect = higher value.
The mark [14] stands for this setting: Rieske KO mouse fibroblast survival, CellTiter-Glo 72 h.

Records with an inconclusive call do not appear. The source made the active and inactive calls.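 The calls were made as follows, unless noted: active = normalized viability below 100% at a tested concentration; inactive = the rest.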

As to `Cc1ccc2nc(NC(=O)CSc3nc4c(c(=O)n3-c3ccccc3)SCC4)sc2c1`, the molecule was classed as inactive in test [1], in test [2], in test [3] and in test [4]. For the same molecule, the fold change was 1.08 (inactive) in test [5] (setting [9]) and 1.26 in test [5] (setting [10]). The cell count came to 7960 in test [5] (setting [11]) and 7340 in test [5] (setting [12]). In addition, the z-score is -0.206 (inactive) in test [6] (setting [13]) and -0.109 in test [6] (setting [14]). In addition, the viability in test [7] (at 0.000305 µM, OCI-C5x cells, with rucaparib 10 µM, 100% = cells with rucaparib alone) was 116% (inactive); in test [7] (at 0.000305 µM, OCI-C5x cells, without rucaparib) it was 106% (inactive); in test [7] (at 0.000305 µM, OCI-P5x cells, with rucaparib 20 µM, 100% = cells with rucaparib alone) it was 106% (inactive); in test [7] (at 0.000305 µM, OCI-P5x cells, without rucaparib), 100% (inactive); in test [7] (at 0.00122 µM, OCI-C5x cells, with rucaparib 10 µM, 100% = cells with rucaparib alone), 113% (inactive); in test [7] (at 0.00122 µM, OCI-C5x cells, without rucaparib) it was 109% (inactive). For the same molecule, the viability in test [7] (at 0.00122 µM, OCI-P5x cells, with rucaparib 20 µM, 100% = cells with rucaparib alone) is 102% (inactive); in test [7] (at 0.00122 µM, OCI-P5x cells, without rucaparib) it was 101% (inactive); in test [7] (at 0.00488 µM, OCI-C5x cells, with rucaparib 10 µM, 100% = cells with rucaparib alone), 113% (inactive); in test [7] (at 0.00488 µM, OCI-C5x cells, without rucaparib), 118% (inactive); in test [7] (at 0.00488 µM, OCI-P5x cells, with rucaparib 20 µM, 100% = cells with rucaparib alone) it was 107% (inactive); in test [7] (at 0.00488 µM, OCI-P5x cells, without rucaparib), 95.3% (active). Also, the viability in test [7] (at 0.0195 µM, OCI-C5x cells, with rucaparib 10 µM, 100% = cells with rucaparib alone) is 116% (inactive); in test [7] (at 0.0195 µM, OCI-C5x cells, without rucaparib) it was 114% (inactive); in test [7] (at 0.0195 µM, OCI-P5x cells, with rucaparib 20 µM, 100% = cells with rucaparib alone) it was 105% (inactive); in test [7] (at 0.0195 µM, OCI-P5x cells, without rucaparib), 99.2% (active); in test [7] (at 0.0781 µM, OCI-C5x cells, with rucaparib 10 µM, 100% = cells with rucaparib alone), 112% (inactive); in test [7] (at 0.0781 µM, OCI-C5x cells, without rucaparib), 115% (inactive). Besides, the viability is 101% (inactive) in test [7] (at 0.0781 µM, OCI-P5x cells, with rucaparib 20 µM, 100% = cells with rucaparib alone); 99.7% (active) in test [7] (at 0.0781 µM, OCI-P5x cells, without rucaparib); 112% (inactive) in test [7] (at 0.313 µM, OCI-C5x cells, with rucaparib 10 µM, 100% = cells with rucaparib alone); 115% (inactive) in test [7] (at 0.313 µM, OCI-C5x cells, without rucaparib); 106% (inactive) in test [7] (at 0.313 µM, OCI-P5x cells, with rucaparib 20 µM, 100% = cells with rucaparib alone); 94.9% (active) in test [7] (at 0.313 µM, OCI-P5x cells, without rucaparib). For the same molecule, the viability is 117% (inactive) in test [7] (at 1.25 µM, OCI-C5x cells, with rucaparib 10 µM, 100% = cells with rucaparib alone); 114% (inactive) in test [7] (at 1.25 µM, OCI-C5x cells, without rucaparib); 97.6% (active) in test [7] (at 1.25 µM, OCI-P5x cells, with rucaparib 20 µM, 100% = cells with rucaparib alone); 97.1% (active) in test [7] (at 1.25 µM, OCI-P5x cells, without rucaparib); 164% (inactive) in test [7] (at 5 µM, OCI-C5x cells, with rucaparib 10 µM, 100% = cells with rucaparib alone); 162% (inactive) in test [7] (at 5 µM, OCI-C5x cells, without rucaparib). The viability was 76.9% (active) in test [7] (at 5 µM, OCI-P5x cells, with rucaparib 20 µM, 100% = cells with rucaparib alone) and 95.4% (active) in test [7] (at 5 µM, OCI-P5x cells, without rucaparib).

On to `CCCS(=O)(=O)Nc1ccc(F)c(C(=O)c2c[nH]c3ncc(Cl)cc23)c1F`, for which the result in test [1], in test [2] and in test [4] was inactive. In addition, the fold change is 0.766 (inactive) in test [5] (setting [9]) and 1.15 in test [5] (setting [10]). Moreover, the cell count in test [5] (setting [11]) was determined as 4220; in test [5] (setting [12]), 5520. Besides, the results for the z-score in test [6] (setting [13]) and in test [6] (setting [14]) were -0.49 (inactive) and 0.575, respectively.

With `CCN(CCCOc1ccc2c(Nc3cc(CC(=O)Nc4cccc(F)c4)[nH]n3)ncnc2c1)CCOP(=O)(O)O`, the call in test [1] and in test [4] was inactive. Further, the AC50 in test [8] was 1180 nM (active).

As to `COc1cccc([C@@H](C)NCCCc2ccccc2Cl)c1`, the molecule was called inactive in test [1], in test [2], in test [3] and in test [4].

Consider `CC1(N)CCN(c2cnc(-c3cccc(Cl)c3Cl)c(N)n2)CC1`, for which the call in test [1], in test [3] and in test [4] was inactive.

Consider `Cc1nc2ccc(C(=O)N3CCC4(CC3)CC(=O)c3c(cnn3C(C)C)C4)cc2[nH]1`, for which the molecule was classed as inactive in test [1] and in test [3].
